# From PubChem BioAssay (Tox21)
# Values joined by “and” are separate entries in the source; they are usually repeats but may differ in a detail not shown here. Equal entries are not always repeated. Inconclusive results are not listed. A call without a number means that no potency is given here. The source holds several records for some structures; these can differ, active in one and inactive in another. Active and inactive are the calls of the source. Unless noted, calls come from the whole dose curve; as a rule, active = well fitted curve in the direction sought with a large enough effect in the repeat runs; inconclusive = weak or mixed curves; inactive = no such curve, though single readings can be large; an effect the other way counts as inactive or inconclusive.
# Tests used:
# [1] = qHTS assay to identify small molecule agonists of the estrogen receptor beta (ER-beta) signaling pathway - cell viability counter screen (AID 1259380); note: nearly all actives have a fitted effect of over 30% in size; note: potency is the fitted concentration of half-maximal effect
# Summary of the method: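 HEK293T ER-beta-UAS-bla; 2% CS-FBS; 6 hr pre-plate, 16 hr cpd at 37C/5% CO2; LiveBLAzer read first, then CellTiter-Glo 30 min RT, luminescence.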
# [2] = qHTS assay to identify small molecule antagonists of the estrogen receptor beta (ER-beta) signaling pathway - cell viability counter screen (AID 1259382); note: nearly all actives have a fitted effect of over 55% in size; note: potency is the fitted concentration of half-maximal effect
# Summary of the method: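 Cells: ER-beta-UAS-bla HEK293T, 2,000/well, 2% CS-FBS, 6 hr settle. Cpd + E2 (1nM final), 16 hr, 37C/5% CO2. Bla FRET substrate 2 hr RT, then CellTiter-Glo 30 min RT, luminescence.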
# [3] = molecular target: Estrogen receptor (Homo sapiens) (UniProt P03372); test: qHTS assay to identify small molecule agonists of the estrogen receptor alpha (ER-alpha) signaling pathway in the presence of an antagonist (AID 1259383; calls by dose curve; note: top concentration of the series differs between compounds; nearly all actives have a fitted effect of over 15% in size)
# Summary of the method: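 VM7Luc4E2, endog. ER-alpha + 4×ERE-luc; charcoal-stripped FBS, phenol red-free, 5 d; 24hr plating; +10.0nM ICI-182,780 (final); cpds 15 conc, 22hr, 37C/5% CO2; ONE-Glo luminescence.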
# [4] = qHTS assay to identify small molecule agonists or antagonists of the thyroid stimulating hormone receptor (TSHR) signaling pathway - wild type cell line counter screen (AID 1259384; calls by dose curve; note: potency is the fitted concentration of half-maximal effect)
# Summary of the method: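 Counter screen in untransfected Hek293: compounds (15-point titration, triplicate) plus phosphodiesterase inhibitor Ro20-1724 added after 18 h plating; 30 min RT. Intracellular cAMP via competitive d2/cryptate immunoassay, 1 h incubation.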
# [5] = qHTS assay to identify small molecule agonists of the estrogen receptor alpha (ER-alpha) signaling pathway in the presence of an antagonist - cell viability counter screen (AID 1259386);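 note: cells exposed to compounds for 22 h at 37 °C before the viability read; nearly all actives have a fitted effect of over 30% in size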; note: potency is the fitted concentration of half-maximal effect
# Summary of the method: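 VM7Luc4E2, stripped-serum pre-culture 5 d; 24hr plating; +ICI-182,780 10.0nM final; cpds 15 conc, 22hr, 37C/5% CO2; CellTiter-Fluor added at 21hr, fluorescence 1hr later.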
# [6] = qHTS assay to identify small molecule agonists of the progesterone receptor (PR) signaling pathway - cell viability counter screen (AID 1346799; calls by dose curve; note: nearly all actives have a fitted effect of over 45% in size; note: potency is the fitted concentration of half-maximal effect)
# Summary of the method: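 Luminescence from CellTiter-Glo, added after the beta-lactamase FRET read in the same wells, gave cytotoxicity in PR-UAS-bla HEK293T cells treated with compounds for 16 hr at 37C.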
# [7] = qHTS assay to identify small molecule antagonists of the TGF-beta/Smad signaling pathway - cell viability counter screen (AID 1346824); note: nearly all actives have a fitted effect of over 50% in size; note: potency is the fitted concentration of half-maximal effect
# Summary of the method: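 Cytotoxicity counter-screen run in the same wells as the beta-lactamase Smad reporter read: CellTiter-Glo luminescence after 30 min at room temperature. HEK 293T SBE-bla cells had 5 hr compound exposure at 37 C with TGF-beta1 (0.25 ng/mL stock).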
# [8] = qHTS assay to identify small molecule agonists of the TGF-beta/Smad signaling pathway - cell viability counter screen (AID 1346829); note: nearly all actives have a fitted effect of over 45% in size; note: potency is the fitted concentration of half-maximal effect
# Summary of the method: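 Same-well cytotoxicity: CellTiter-Glo added after the 2 hr room-temperature beta-lactamase substrate step, luminescence measured 30 min later; cells had 5 hr of compound at 37 C.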
# [9] = qHTS assay to identify small molecule agonists of the TGF-beta/Smad signaling pathway (AID 1346859; active = well fitted activation curve with a large enough effect in the signal ratio in the repeat runs, not every such curve was filed as active; the % refers to the signal ratio; note: series mostly up to about 77 µM)
# Summary of the method: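 SBE-bla HEK 293T, 4,000 cells/well, plated o/n; cpd in DMSO, 5 hr, 37 C/5% CO2; B/G FRET substrate 2 hr RT; ex 405, em 460/530 nm.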
# [10] = molecular target: Thyrotropin-releasing hormone receptor (Homo sapiens) (UniProt P34981); test: qHTS assay to identify small molecule antagonists of the thyrotropin-releasing hormone receptor (TRHR) signaling pathway (AID 1346877; active = well fitted inhibition curve with a large enough effect in the repeat runs, not every such curve was filed as active; note: series mostly up to about 51 µM)
# Summary of the method: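 Intracellular calcium fluorescence, read kinetically every second over 3 min, reports TRH-evoked signalling in HEK293 cells carrying TRHR. Test compounds were added 5 min ahead of a 1 nM TRH challenge.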
# [11] = molecular target: Thyrotropin-releasing hormone receptor (Homo sapiens) (UniProt P34981); test: qHTS assay to identify small molecule agonists of the thyrotropin-releasing hormone receptor (TRHR) signaling pathway (AID 1346891; calls by dose curve; note: series mostly up to about 58 µM)
# Summary of the method: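 Intracellular calcium rise, read as fluorescence every second for 3 min, served as the agonist signal in dye-loaded HEK293 cells expressing TRHR; each compound ran at 15 concentrations in triplicate.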
# [12] = Human pregnane X receptor (PXR) small molecule agonists, qHTS cell viability counter screen (AID 1346977); note: nearly all actives have a fitted effect of over 50% in size; note: potency is the fitted concentration of half-maximal effect
# Summary of the method: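 PXR-Luc HepG2, 2,000 cells/well, 5% charcoal-stripped FBS; 5hr settle; cpd 24hr, 37C/5% CO2; CellTiter-Fluor at 23hr, read 1hr later (fluorescence).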
# [13] = Caspase-3/7 induction in HepG2 cells by small molecules, qHTS assay (AID 1346978); note: nearly all actives have a fitted effect of over 15% in size; note: potency is the fitted concentration of half-maximal effect
# Summary of the method: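 Caspase-3/7 induction was measured by Caspase-Glo 3/7 luminescence (30 min, room temperature) after a 17 hr compound exposure of wild-type HepG2 cells seeded at 2,000 per well and pre-incubated 5 hr.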
# [14] = Caspase-3/7 induction in CHO-K1 cells by small molecules, qHTS cell viability counter screen (AID 1346979); note: nearly all actives have a fitted effect of over 35% in size; note: potency is the fitted concentration of half-maximal effect
# Summary of the method: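 Cells (CHO-K1, wild type) are plated at 1,500 per well and incubated 5hr. Test compounds in DMSO are then pinned in, followed by 16hr at 37C and 5% CO2. Viability is read by CellTiter-Fluor fluorescence after 1hr.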
# [15] = Caspase-3/7 induction in CHO-K1 cells by small molecules, qHTS assay (AID 1346980); note: nearly all actives have a fitted effect of over 15% in size; note: potency is the fitted concentration of half-maximal effect
# Summary of the method: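 Luminescent Caspase-Glo 3/7 read (30min, room temperature) quantified apoptosis induction. Cells were wild-type CHO-K1, treated with compound for 17hr at 37 C and 5% CO2.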
# [16] = Caspase-3/7 induction in HepG2 cells by small molecules, qHTS cell viability counter screen (AID 1346981); note: nearly all actives have a fitted effect of over 30% in size; note: potency is the fitted concentration of half-maximal effect
# Summary of the method: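 HepG2, WT, 2,000 cells/well; 5 hr pre-incubation 37 C/5% CO2; compound pin-transferred from DMSO; 16 hr exposure; CellTiter-Fluor, 1 hr; fluorescence read.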
# [17] = molecular target: Progesterone receptor (Homo sapiens) (UniProt P06401); test: qHTS assay to identify small molecule agonists of the progesterone receptor (PR) signaling pathway (AID 1346784; calls by dose curve; note: nearly all actives have a fitted effect of over 30% in size)
# Summary of the method: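 Beta-lactamase reporter read-out: after 16 hr compound treatment at 37C and a further 2 hr at room temperature with LiveBLAzer B/G FRET substrate, fluorescence was measured in PR-UAS-bla HEK 293T cells grown in 2% charcoal-stripped serum.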
# [18] = molecular target: Progesterone receptor (Homo sapiens) (UniProt P06401); test: qHTS assay to identify small molecule antagonists of the progesterone receptor (PR) signaling pathway (AID 1346795; active = well fitted inhibition curve with a large enough effect in the signal ratio in the repeat runs, not every such curve was filed as active; the % refers to the signal ratio; note: potency is the fitted concentration of half-maximal effect)
# Summary of the method: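 Read-out is fluorescence from the LiveBLAzer B/G FRET substrate, cleaved by a UAS-controlled beta-lactamase in PR-UAS-bla HEK293T cells after 16 hr exposure to compound plus 1 nM promegestone (final), followed by 2 hr at room temperature.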
# [19] = qHTS assay to identify small molecule antagonists of the progesterone receptor (PR) signaling pathway - cell viability counter screen (AID 1346798); note: nearly all actives have a fitted effect of over 50% in size; note: potency is the fitted concentration of half-maximal effect
# Summary of the method: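 HEK293T PR-UAS-bla, 2% charcoal-stripped FBS; 4 hr pre-plate; cpd + R5020, 16 h 37C; LiveBLAzer read first; then CellTiter-Glo 30 min RT, luminescence.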
# [20] = molecular target: Androgen receptor (Homo sapiens) (UniProt P10275); test: qHTS assay to identify small molecule agonists of the androgen receptor (AR) signaling pathway in the presence of an antagonist (AID 1259381; calls by dose curve; note: nearly all actives have a fitted effect of over 15% in size)
# Summary of the method: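 MDA-kb2 cells, 3,000/well, rested 5hr at 37C/0% CO2 → nilutamide 3.0uM final or buffer → compounds, 15 conc. → 16hr at 37C → ONE-Glo, 30min RT → luminescence.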
# Chain of Androgen receptor (Homo sapiens) (P10275 whole entry, looked up): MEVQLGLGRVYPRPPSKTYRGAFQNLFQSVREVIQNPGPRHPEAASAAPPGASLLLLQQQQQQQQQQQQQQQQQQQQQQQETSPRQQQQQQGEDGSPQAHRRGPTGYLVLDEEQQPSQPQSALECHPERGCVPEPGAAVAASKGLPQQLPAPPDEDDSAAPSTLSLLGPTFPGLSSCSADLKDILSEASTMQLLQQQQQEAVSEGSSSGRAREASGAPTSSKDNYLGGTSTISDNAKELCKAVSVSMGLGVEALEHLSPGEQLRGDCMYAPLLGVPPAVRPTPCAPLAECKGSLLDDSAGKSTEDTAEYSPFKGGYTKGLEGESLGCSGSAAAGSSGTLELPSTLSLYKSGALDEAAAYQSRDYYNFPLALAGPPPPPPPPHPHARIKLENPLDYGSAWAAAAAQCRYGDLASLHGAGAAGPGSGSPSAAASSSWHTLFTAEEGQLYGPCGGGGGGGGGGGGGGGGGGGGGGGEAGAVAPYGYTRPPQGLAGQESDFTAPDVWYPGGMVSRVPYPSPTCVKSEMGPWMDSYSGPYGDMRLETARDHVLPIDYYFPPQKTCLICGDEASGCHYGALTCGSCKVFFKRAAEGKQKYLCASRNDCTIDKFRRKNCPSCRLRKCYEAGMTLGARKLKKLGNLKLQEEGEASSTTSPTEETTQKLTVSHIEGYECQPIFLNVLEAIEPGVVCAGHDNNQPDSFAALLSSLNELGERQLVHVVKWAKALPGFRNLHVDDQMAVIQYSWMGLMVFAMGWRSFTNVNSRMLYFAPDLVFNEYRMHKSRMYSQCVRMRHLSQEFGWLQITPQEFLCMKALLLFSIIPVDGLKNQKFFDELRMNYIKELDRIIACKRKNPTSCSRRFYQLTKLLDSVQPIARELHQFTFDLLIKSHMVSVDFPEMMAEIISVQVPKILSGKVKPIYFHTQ
# Chain of Progesterone receptor (Homo sapiens) (P06401 whole entry, looked up): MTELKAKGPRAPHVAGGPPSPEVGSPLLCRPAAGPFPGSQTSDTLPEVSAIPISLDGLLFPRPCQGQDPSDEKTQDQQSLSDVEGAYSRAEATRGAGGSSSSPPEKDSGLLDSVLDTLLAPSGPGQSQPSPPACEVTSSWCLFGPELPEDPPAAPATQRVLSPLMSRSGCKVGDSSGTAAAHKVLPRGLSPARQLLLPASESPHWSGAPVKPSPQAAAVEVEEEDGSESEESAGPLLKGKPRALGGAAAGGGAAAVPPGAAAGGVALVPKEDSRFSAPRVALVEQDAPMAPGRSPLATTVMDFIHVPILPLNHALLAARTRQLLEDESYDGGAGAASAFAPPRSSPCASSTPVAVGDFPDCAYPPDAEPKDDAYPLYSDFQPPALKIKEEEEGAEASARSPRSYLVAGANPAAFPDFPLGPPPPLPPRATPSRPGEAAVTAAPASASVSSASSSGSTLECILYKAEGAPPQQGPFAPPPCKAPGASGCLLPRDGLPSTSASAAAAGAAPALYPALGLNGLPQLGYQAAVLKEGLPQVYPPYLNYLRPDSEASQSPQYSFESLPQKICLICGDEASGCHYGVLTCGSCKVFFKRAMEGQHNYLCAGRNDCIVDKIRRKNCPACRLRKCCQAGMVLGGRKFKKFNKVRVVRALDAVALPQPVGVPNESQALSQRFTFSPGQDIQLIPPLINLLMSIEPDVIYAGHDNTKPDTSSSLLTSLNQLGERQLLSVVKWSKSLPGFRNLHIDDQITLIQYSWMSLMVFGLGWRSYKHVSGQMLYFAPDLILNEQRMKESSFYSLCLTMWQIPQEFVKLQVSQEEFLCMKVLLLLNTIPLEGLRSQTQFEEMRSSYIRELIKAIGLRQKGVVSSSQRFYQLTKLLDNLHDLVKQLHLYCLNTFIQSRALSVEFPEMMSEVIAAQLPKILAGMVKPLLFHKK
# Chain of Thyrotropin-releasing hormone receptor (Homo sapiens) (P34981 whole entry, looked up): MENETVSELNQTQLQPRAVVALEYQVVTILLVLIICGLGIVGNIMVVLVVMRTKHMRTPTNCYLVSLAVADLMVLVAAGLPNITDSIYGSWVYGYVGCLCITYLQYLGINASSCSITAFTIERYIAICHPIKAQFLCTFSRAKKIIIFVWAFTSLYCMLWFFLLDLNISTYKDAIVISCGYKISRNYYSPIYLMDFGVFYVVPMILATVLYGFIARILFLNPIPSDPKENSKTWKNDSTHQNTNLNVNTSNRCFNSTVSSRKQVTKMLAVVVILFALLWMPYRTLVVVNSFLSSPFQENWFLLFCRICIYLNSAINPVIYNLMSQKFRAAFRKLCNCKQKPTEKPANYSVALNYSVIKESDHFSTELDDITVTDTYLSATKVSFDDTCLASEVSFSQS
# Chain of Estrogen receptor (Homo sapiens) (P03372 whole entry, looked up): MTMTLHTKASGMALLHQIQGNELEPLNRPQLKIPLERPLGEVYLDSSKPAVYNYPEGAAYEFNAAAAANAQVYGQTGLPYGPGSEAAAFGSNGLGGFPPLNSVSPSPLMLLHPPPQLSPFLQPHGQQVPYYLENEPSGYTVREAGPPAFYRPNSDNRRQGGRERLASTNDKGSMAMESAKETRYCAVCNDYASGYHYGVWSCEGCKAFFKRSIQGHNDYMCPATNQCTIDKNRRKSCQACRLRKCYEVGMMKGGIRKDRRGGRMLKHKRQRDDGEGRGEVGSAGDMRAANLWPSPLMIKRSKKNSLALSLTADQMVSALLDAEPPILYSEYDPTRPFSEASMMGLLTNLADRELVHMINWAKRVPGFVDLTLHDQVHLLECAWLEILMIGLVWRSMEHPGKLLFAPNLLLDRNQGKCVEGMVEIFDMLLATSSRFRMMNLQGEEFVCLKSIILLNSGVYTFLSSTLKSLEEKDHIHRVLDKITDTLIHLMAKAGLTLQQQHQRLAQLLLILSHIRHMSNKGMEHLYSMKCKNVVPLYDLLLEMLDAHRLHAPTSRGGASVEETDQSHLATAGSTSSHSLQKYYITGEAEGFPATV
smiles,measurement,setting,value
Nc1ccc(-c2ccc(N)c(Cl)c2)cc1Cl,Potency,[1],30.6 µM (active)
same,Potency,[2],61.1 µM (active)
same,Potency,[3],inactive
same,Potency,[4],inactive
same,Potency,[5],inactive
same,Potency,[6],inactive
same,Potency,[7],inactive
same,Potency,[8],inactive
same,Potency,[9],inactive
same,Potency,[10],inactive
same,Potency,[11],inactive
same,Potency,[12],3.98 µM (active) and 54.5 µM (active)
same,Potency,[13],13.8 µM (active)
same,Potency,[14],68.9 µM (active) and 1.43 µM (active) and 48.6 µM (active)
same,Potency,[15],inactive
same,Potency,[16],9.04 µM (active) and 54.5 µM (active)
CCCCCCCCCCCCCC[P+](CCCCCC)(CCCCCC)CCCCCC,Potency,[1],12.2 µM (active) and 27.5 µM (active)
same,Potency,[2],13.7 µM (active) and 27.5 µM (active) and inactive
same,Potency,[3],inactive
same,Potency,[4],inactive
same,Potency,[5],9.73 µM (active) and 21.9 µM (active) and 6.85 µM (active)
same,Potency,[17],inactive
same,Potency,[18],inactive
same,Potency,[19],30.8 µM (active)
same,Potency,[8],15.6 µM (active) and 24.7 µM (active) and inactive
same,Potency,[9],inactive
same,Potency,[12],3.87 µM (active) and 6.16 µM (active) and 1.72 µM (active)
same,Potency,[13],inactive
same,Potency,[14],4.35 µM (active) and 6.16 µM (active) and 2.73 µM (active)
same,Potency,[15],inactive and 13.8 µM (active)
same,Potency,[16],13.7 µM (active) and 19.5 µM (active) and inactive
CCNc1nc(Cl)nc(NCC)n1,Potency,[1],inactive
same,Potency,[2],inactive
same,Potency,[3],inactive
same,Potency,[4],inactive
same,Potency,[5],inactive
same,Potency,[17],inactive
same,Potency,[18],inactive
same,Potency,[19],inactive
same,Potency,[6],inactive
same,Potency,[7],inactive
same,Potency,[8],inactive
same,Potency,[9],inactive
same,Potency,[10],inactive
same,Potency,[11],inactive
same,Potency,[12],inactive
same,Potency,[13],inactive
same,Potency,[14],inactive
same,Potency,[15],inactive
same,Potency,[16],inactive
CC(=O)[O][Hg][c]1ccccc1,Potency,[1],1.92 µM (active) and 3.86 µM (active) and 5.31 µM (active)
same,outcome,[20],inactive
same,Potency,[2],3.04 µM (active) and 4.33 µM (active) and 8.41 µM (active)
same,Potency,[3],inactive
same,Potency,[4],2.07 µM (active) and 5.88 µM (active) and 4.92 µM (active)
same,Potency,[5],7.63 µM (active) and 13.7 µM (active) and 26.6 µM (active)
same,Potency,[18],2.15 µM (active)
same,Potency,[19],4.81 µM (active) and 3.86 µM (active) and 5.31 µM (active)
same,Potency,[6],5.4 µM (active) and 5.45 µM (active) and 5.96 µM (active)
same,Potency,[7],7.69 µM (active) and 8.71 µM (active) and 10.7 µM (active)
same,Potency,[8],8.63 µM (active) and 7.76 µM (active) and 9.52 µM (active)
same,Potency,[12],2.24 µM (active) and 3.06 µM (active) and 4.73 µM (active)
same,Potency,[13],inactive
same,Potency,[14],762 nM (active) and 1.09 µM (active) and 1.88 µM (active)
same,Potency,[15],inactive
same,Potency,[16],5.4 µM (active) and 5.45 µM (active) and 11.9 µM (active)
O=[N+]([O-])O,Potency,[1],inactive
same,Potency,[2],inactive
same,Potency,[4],inactive
same,Potency,[5],inactive
same,Potency,[17],inactive
same,Potency,[18],inactive
same,Potency,[19],inactive
same,Potency,[6],inactive
same,Potency,[7],inactive
same,outcome,[7],inactive
same,Potency,[8],inactive
same,Potency,[9],inactive
same,Potency,[12],inactive
same,Potency,[13],inactive
same,Potency,[14],inactive
same,Potency,[15],inactive
same,Potency,[16],inactive
CCC(=O)C(CC(C)N(C)C)(c1ccccc1)c1ccccc1 (centres undefined),Potency,[1],54.7 µM (active)
same,outcome,[20],inactive
same,Potency,[2],inactive
same,Potency,[3],inactive
same,Potency,[4],inactive
same,Potency,[5],inactive
same,Potency,[17],inactive
same,Potency,[18],inactive
same,Potency,[19],54.7 µM (active)
same,Potency,[6],43.5 µM (active)
same,Potency,[8],inactive
same,Potency,[12],27.4 µM (active)
same,Potency,[13],inactive
same,Potency,[14],inactive
same,Potency,[15],inactive
CCCC[n+]1ccccc1,Potency,[1],inactive
same,Potency,[2],inactive
same,Potency,[4],inactive
same,Potency,[5],inactive
same,Potency,[17],inactive
same,Potency,[18],inactive
same,Potency,[19],inactive
same,Potency,[6],inactive
same,Potency,[7],inactive
same,Potency,[8],inactive
same,Potency,[9],inactive
same,Potency,[12],inactive
same,Potency,[13],inactive
same,Potency,[14],inactive
same,Potency,[15],inactive
same,Potency,[16],inactive
